From PMC5540273 (PLoS ONE, 2017) come the findings set out here.

Some test systems named below: PIM1; PIM2; PIM3; PIP5K1A; PIP5K1C; PIP5K2B; PKMYT1.
Holding throughout (conditions): concentration: 1 μM, replicates: in singlicate; n = 1
A further assay has as its system T1, PIP5K2C.
T1 construct: gene PIP4K2C

Another assay deals with T2, PKAC-alpha.
T2 construct: gene PRKACA

The test system of a further assay is T3, PKAC-beta.
T3 construct: gene PRKACB
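Note: KINOMEscan kinase panel screen.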

With `COc1cc2ncn(-c3cc(OCC4CCCO4)c(C(N)=O)s3)c2cc1OC` (stereo not drawn) [GSK204607], the “%Inh” value in the assay on PIM1 is 17%; with PIM2, 0%; in the assay with PIM3 it was 0%; in the assay on PIP5K1A, 6%; in the assay with PIP5K1C, 84%; in the assay on PIP5K2B it was 9%. Besides, the “%Inh” value with PIP5K2C is recorded as 33%; in the assay with PKAC-alpha, 0%; in the assay with PKAC-beta, 0%; in the assay on PKMYT1, 0%.

Regarding `COc1ccccc1-c1ccc2c(NC(=O)C3CC3)n[nH]c2n1` [SB-711239], the “%Inh” value in the assay with PIM1 worked out at 13%; with PIM2, 0%; with PIM3, 0%; in the assay on PIP5K1A it was 41%; in the assay on PIP5K1C, 53%; in the assay with PIP5K2B, 30%. In addition, the “%Inh” value was found to be 19% with PIP5K2C, 6% in the assay with PKAC-alpha, 2% with PKAC-beta and 0% in the assay with PKMYT1.

Take `CS(=O)(=O)c1ccc(-c2c(-c3ncn[nH]3)sc(N3CCOCC3)c2C#N)cc1`: the “%Inh” value in the assay with PIM1 was 0%; in the assay with PIM2 it was 0%; with PIM3, 0%; in the assay with PIP5K1A, 0%; in the assay on PIP5K1C, 0%; with PIP5K2B, 14%. In addition, the “%Inh” value in the assay with PIP5K2C was determined as 0%; in the assay on PKAC-alpha, 0%; in the assay with PKAC-beta it was 7%; with PKMYT1 it was 0%.

Regarding `C[C@@H]1CCCCN1c1cc(-c2ccc3c(N)n[nH]c3c2)nc(N)n1` [GSK2258759], the “%Inh” value was found to be 0% in the assay with PIM1; 0% in the assay on PIM2; 7% in the assay with PIM3; 0% in the assay on PIP5K1A; 44% in the assay on PIP5K1C; 4% with PIP5K2B. Moreover, the “%Inh” value with PIP5K2C worked out at 0%; in the assay on PKAC-alpha, 0%; in the assay on PKAC-beta, 0%; in the assay on PKMYT1, 2%.

For the compound `COc1ccc(Nc2nccc(NCCNC(=O)Nc3ccccc3F)n2)cc1` [GSK1379901], the “%Inh” value came out at 0% in the assay on PIM1; 0% in the assay with PIM2; 0% in the assay with PIM3; 35% with PIP5K1A; 33% in the assay with PIP5K1C; 14% in the assay on PIP5K2B. The “%Inh” value in the assay on PIP5K2C came out at 56%; with PKAC-alpha, 0%; in the assay with PKAC-beta, 0%; in the assay with PKMYT1, 4%.

With `COC(=O)c1c(-c2ccccc2)c2cc(C(=O)O)ccc2c(=O)n1Cc1ccccc1`, the “%Inh” value came out at 0% in the assay on PIM1; 0% in the assay on PIM2; 0% with PIM3; 18% in the assay on PIP5K1A; 17% with PIP5K1C; 22% in the assay with PIP5K2B. In addition, the “%Inh” value in the assay on PIP5K2C worked out at 13%; with PKAC-alpha, 0%; in the assay with PKAC-beta, 24%; with PKMYT1, 0%.

`CC(C)(C)c1ccc(C(=O)Nc2cn3cc(-c4cccnc4)ccc3n2)cc1`: the “%Inh” value is on record as 32% with PIM1; 12% with PIM2; 44% with PIM3; 0% in the assay with PIP5K1A; 17% in the assay on PIP5K1C; 18% with PIP5K2B. Besides, the “%Inh” value in the assay with PIP5K2C was 53%; in the assay with PKAC-alpha it was 13%; in the assay with PKAC-beta, 33%; with PKMYT1 it was 19%.

In the case of `COc1ccc(Nc2nccc(-c3cccc(NC(=O)c4cc5cc(F)ccc5[nH]4)c3)n2)cc1` [GSK1229782], the “%Inh” value with PIM1 stood at 36%; with PIM2, 0%; in the assay with PIM3, 30%; in the assay on PIP5K1A, 0%; in the assay on PIP5K1C, 15%; in the assay on PIP5K2B, 12%. Further, the “%Inh” value with PIP5K2C was found to be 81%; with PKAC-alpha, 15%; in the assay on PKAC-beta, 21%; with PKMYT1, 6%.

In the case of `Cc1cccc(-c2nc(Nc3ccncc3)c3ccccc3n2)n1` [GW855857], the “%Inh” value in the assay on PIM1 was determined as 0%; in the assay on PIM2 it was 18%; in the assay on PIM3 it was 0%; in the assay with PIP5K1A it was 10%; with PIP5K1C, 40%; in the assay with PIP5K2B it was 0%. The “%Inh” value with PIP5K2C is on record as 18%; with PKAC-alpha, 23%; in the assay with PKAC-beta, 30%; in the assay on PKMYT1, 0%.

With `COc1ccc2nc(-c3cccc(C)n3)nc(Nc3ccncc3)c2c1` [GSK204919], the “%Inh” value in the assay with PIM1 turned out to be 0%; in the assay with PIM2 it was 0%; with PIM3, 0%; in the assay with PIP5K1A, 4%; in the assay with PIP5K1C it was 28%; in the assay with PIP5K2B it was 0%. Moreover, the “%Inh” value was 0% with PIP5K2C, 3% with PKAC-alpha, 0% in the assay with PKAC-beta and 1% in the assay on PKMYT1.

Regarding `Cl.Oc1ccc(-c2nc(-c3ccccc3)[nH]c2-c2ccncc2)cc1` [SB-428218], the “%Inh” value in the assay with PIM1 was 44%; in the assay on PIM2 it was 0%; in the assay on PIM3, 42%; in the assay with PIP5K1A it was 72%; in the assay with PIP5K1C, 49%; in the assay on PIP5K2B, 0%. Also, the “%Inh” value came to 58% in the assay on PIP5K2C, 0% in the assay with PKAC-alpha, 16% in the assay with PKAC-beta and 14% with PKMYT1.

Regarding `Cc1cccc(-c2nc(-c3ccc(S(C)(=O)=O)cc3)sc2-c2ccnc(NCCc3ccccc3)c2)c1`, the “%Inh” value amounted to 0% in the assay on PIM1; 9% with PIM2; 0% in the assay with PIM3; 2% in the assay with PIP5K1A; 17% in the assay with PIP5K1C; 22% in the assay with PIP5K2B. The “%Inh” value in the assay on PIP5K2C stood at 7%; in the assay with PKAC-alpha it was 0%; in the assay on PKAC-beta, 17%; in the assay with PKMYT1 it was 0%.

For `O=C(Nc1n[nH]c2nc(-c3nccs3)c(Br)cc12)C1CC1` [SB-742251], the “%Inh” value with PIM1 is reported as 0%; in the assay on PIM2, 0%; in the assay on PIM3 it was 0%; with PIP5K1A it was 7%; with PIP5K1C it was 67%; in the assay with PIP5K2B, 23%. Also, the “%Inh” value is listed as 27% with PIP5K2C, 0% with PKAC-alpha, 0% in the assay on PKAC-beta and 3% in the assay with PKMYT1.

For the compound `O=C1NC(=O)C(N2CCc3ccccc32)=C1c1ccccc1Cl` [SB-373598], the “%Inh” value is reported as 0% in the assay with PIM1; 9% in the assay with PIM2; 7% in the assay with PIM3; 0% in the assay with PIP5K1A; 29% in the assay with PIP5K1C; 35% in the assay on PIP5K2B. The “%Inh” value with PIP5K2C is reported as 1%; in the assay on PKAC-alpha, 22%; in the assay with PKAC-beta, 39%; with PKMYT1, 11%.

`COc1ccc(CNC(=O)NC2CCN(c3ccnc(Nc4cc(OC)c(OC)c(OC)c4)n3)C2)cc1` (stereo not drawn) [GSK1379748]: the “%Inh” value in the assay on PIM1 is recorded as 7%; with PIM2, 0%; in the assay on PIM3, 0%; in the assay on PIP5K1A, 36%; in the assay with PIP5K1C it was 73%; in the assay on PIP5K2B it was 7%. Also, the “%Inh” value in the assay with PIP5K2C was found to be 87%; in the assay with PKAC-alpha, 0%; in the assay with PKAC-beta, 0%; in the assay with PKMYT1 it was 3%.

Take `COc1cccc(-c2cc(-c3c[nH]nc3-c3ccccn3)ccn2)c1` [GW680338]: the “%Inh” value was determined as 0% in the assay with PIM1; 0% with PIM2; 0% with PIM3; 19% in the assay on PIP5K1A; 69% in the assay on PIP5K1C; 21% in the assay on PIP5K2B. The “%Inh” value in the assay on PIP5K2C was found to be 55%; in the assay with PKAC-alpha, 0%; with PKAC-beta, 0%; with PKMYT1, 0%.

`O=C(Nc1ccc2c(c1)OCO2)NC1CCN(c2ccnc(Nc3ccc(F)cc3)n2)C1` (stereo not drawn) [GSK1379724]: the “%Inh” value in the assay on PIM1 is 0%; in the assay on PIM2 it was 0%; in the assay on PIM3 it was 0%; in the assay with PIP5K1A, 34%; with PIP5K1C it was 32%; with PIP5K2B it was 13%. Moreover, the “%Inh” value turned out to be 23% with PIP5K2C, 0% in the assay with PKAC-alpha, 0% with PKAC-beta and 15% with PKMYT1.

Consider `COC(=O)c1c(-c2ccccc2)c2cc(OC)ccc2c(=O)n1Cc1ccccc1`, for which the “%Inh” value with PIM1 was determined as 18%; with PIM2, 2%; with PIM3, 20%; in the assay with PIP5K1A it was 16%; in the assay with PIP5K1C, 14%; in the assay with PIP5K2B, 38%. Besides, the “%Inh” value in the assay on PIP5K2C came out at 0%; in the assay with PKAC-alpha it was 21%; in the assay with PKAC-beta, 0%; in the assay with PKMYT1, 2%.
